# Compound activity as filed in PubChem BioAssay.
# IL-1B inflam inh: inhibitors of inflammasome signaling (IL-1 beta secretion); THP-1 LPS/ATP IL-1B secretion, AlphaLISA, 16 h; active compounds read low; activity change, % at 57.5 µM; hit rate 4.7% among 360,000; AID 743279; in the data active = activity change below about -50%; inconclusive = mostly about -30% to -49%
#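 Secreted IL-1B measured by AlphaLISA bead assay after 16 h compound exposure of THP-1 cells; compounds (final up to 57.5 uM) added 1 h before LPS (250 ng/mL) and ATP (1.25 mM) stimulation; lower signal means less secretion.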
# USP2a block: inhibitors of human ubiquitin-specific protease USP2a. USP2 core, Ub-CHOP2 coupled fluorogenic reporter, 485/531. Potency, µM (doses to about 38.3 µM), actives largely listed as inhibitors. hit rate 0.01% among 330,000. AID 463254
#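 Deubiquitinase activity read as fluorescence (485/531 nm) after Ub-CHOP2 cleavage activates the enterokinase reporter on its substrate; USP2 core 10nM, Ub-CHOP2 and substrate 25nM each, 30min compound preincubation then 60min RT; data normalized to NEM, curves fitted.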
# ATXN viability: cell viability loss in ATXN counter-screen | S2 cells (HEK-293 line with an ATXN2-luciferase reporter) viability, CellTiter-Fluor protease fluorescence, 24 h | hit rate 0.49% among 400,000 | Potency, µM (titrated, usually from 56.7 µM), actives largely listed as cytotoxic; note: nearly all actives have a fitted effect of over 40% in size
# USP1-UAF1 inh: USP1/UAF1 (human) deubiquitinase inhibition. recombinant USP1/UAF1, Ub-Rhodamine cleavage fluorescence. O94782. AID 743255. hit rate 0.23% among 390,000. Potency, µM (series often up to 57.1 µM), hits mostly inhibitors; note: nearly all actives have a fitted effect of over 60% in size
# Target sequence (O94782 whole entry, looked up): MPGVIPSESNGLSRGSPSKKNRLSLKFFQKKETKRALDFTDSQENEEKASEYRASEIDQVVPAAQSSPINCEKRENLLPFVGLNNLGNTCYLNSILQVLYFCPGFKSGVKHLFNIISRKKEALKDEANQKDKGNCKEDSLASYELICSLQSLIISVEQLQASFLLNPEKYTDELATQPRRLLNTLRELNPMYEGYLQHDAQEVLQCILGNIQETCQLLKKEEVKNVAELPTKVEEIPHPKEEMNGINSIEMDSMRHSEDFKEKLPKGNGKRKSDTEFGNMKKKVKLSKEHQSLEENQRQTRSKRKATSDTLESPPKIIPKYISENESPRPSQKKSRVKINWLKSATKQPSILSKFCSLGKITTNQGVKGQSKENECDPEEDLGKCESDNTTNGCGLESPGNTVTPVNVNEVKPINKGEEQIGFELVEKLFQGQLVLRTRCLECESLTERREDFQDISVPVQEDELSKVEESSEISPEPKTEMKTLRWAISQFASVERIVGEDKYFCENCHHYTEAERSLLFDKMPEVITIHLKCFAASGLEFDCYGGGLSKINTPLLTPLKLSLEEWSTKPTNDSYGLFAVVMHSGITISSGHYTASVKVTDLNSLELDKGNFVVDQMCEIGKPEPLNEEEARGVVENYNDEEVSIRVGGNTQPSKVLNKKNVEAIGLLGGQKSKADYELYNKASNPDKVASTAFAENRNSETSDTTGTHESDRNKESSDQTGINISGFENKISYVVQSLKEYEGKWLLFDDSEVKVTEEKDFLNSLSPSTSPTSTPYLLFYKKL
#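 Step one: compound is pinned into 1nM USP1/UAF1 in HEPES pH 7.8 buffer with TCEP. Step two: 15 min room-temperature incubation. Step three: Ub-Rho (150nM final) starts cleavage, tracked by fluorescence over six one-minute reads.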
# ATXN2 expr inh: ATXN2 expression inhibition; hit rate 0.72% among 360,000; Potency, µM (highest dose often 57 µM), most hits filed as inhibitors; HEK-293 ATXN2-luciferase reporter, luminescence, 24 h; note: nearly all actives have a fitted effect of over 55% in size
#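 ATXN2-luciferase reporter cells (luciferase flanked by upstream and downstream ATXN2 gene portions) were treated 24 h at 37 °C with compounds at up to 57 uM. SteadyGlo luminescence gave expression; GF-AFC fluorescence gave viability.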
# Numbers stand for hits; n = inactive; u = inconclusive; x = not tested or not shown; [ ] = remark or other dose. Shown are actives, neighbours in structure and some others; about 4.8% of the full set was active somewhere. Unless noted, calls come from the whole dose curve; as a rule, active = well fitted curve in the direction sought with a large enough effect; inconclusive = small, poorly fitted or top-dose-only effect, or another doubt; inactive = no such curve, though single readings can be large; an effect the other way counts as inactive or inconclusive.
SMILES,IL-1B inflam inh,USP2a block,ATXN viability,USP1-UAF1 inh,ATXN2 expr inh
O=C(Nc1cccc(F)c1)N1CCc2nc(NCc3cccc(Oc4ccccc4)c3)ncc2C1,n,x,u,x,n
COc1ccccc1NC(=O)c1ccc(NC(=O)c2ccco2)cc1,-75,n,n,n,n
CCCS/C(N)=N/N=C/c1cc(C)ccc1O,-51,n,n,n,n
COc1ccc(OC)c(-c2cc(Cl)c3c(c2)CC(CNC(=O)/C=C/c2ccccn2)O3)c1 (centres undefined),x,x,n,x,x
CCC(=O)c1ccc2c(c1)OCCO2,n,n,n,n,n
CC[N+](C)(CC)CCOC(=O)C(O)(c1ccccc1)C1CCCCC1 (centres undefined),-55.4,n,n,n,n
CCNC(=O)/C(C#N)=C/c1c(N2CCN(c3ccc(OC)cc3)CC2)nc2c(C)cccn2c1=O,-61.6,n,u,n,n
O=C(CSc1ncnc2ccccc12)Nc1cccc(S(=O)(=O)N2CCCC2)c1,n,n,n,n,n
Cc1cccc(OCC(O)CN2CCNCC2)c1 (centres undefined),n,n,n,n,n
O=C(NC1CCC(O)CC1)c1ccc(-c2ccc(Cl)cc2)o1 (centres undefined),-62,n,n,n,n
Cc1ccc2cccc(OCc3cccc([N+](=O)[O-])c3)c2n1,-51,n,n,n,n
CCOC(=O)C1=CCCN(S(=O)(=O)c2ccc(C)cc2)C1,n,x,n,x,n
O=C(CSc1nc2ccccc2[nH]1)Nc1ccc(F)cc1,n,n,n,n,n
CCN1CCN(c2cc(C)nc(-c3ccccc3O)n2)CC1,-69,n,n,n,n
Cc1ccccc1CSCCNC(=S)Nc1ccccc1,-158,n,n,n,n
Cc1ccc(NC(=O)CCC(=O)N/N=C/c2ccccc2O)cc1,n,n,u,n,x
Cn1nc(C(=O)NCCN2Cc3ccccc3OC(c3ccsc3)C2)c2ccccc2c1=O (centres undefined),x,x,n,x,x
Cc1cccc(CN2CCN(CC(=O)NCc3ccc(Cl)cc3)C2=O)c1,x,x,n,n,n
CC(C)c1onc(-c2c(Cl)cccc2Cl)c1COc1ccc(C=Cc2cccc(C(=O)O)c2)c(Cl)c1,x,x,x,x,n
CCn1c(-c2ccccc2F)nc2cc(C(=O)N3CCNC(=O)C3CC(=O)OC)cc(NC(C)=O)c21 (centres undefined),x,x,n,x,x
COc1cccc(C(=O)NC(C)c2ccc(-c3ccccc3)cc2)c1OC (centres undefined),-64.3,u,n,n,n
CCCC[C@]12Cc3ccccc3C(O1)c1c(cc(-c3ccccc3)oc1=O)O2,x,n[7.66 µM],x,x,x
CN(Cc1ccc(F)cc1)C(=O)c1cccc(NS(=O)(=O)c2ccccc2)c1,n,n,n,n,n
COc1cc(/C=C/C(=O)c2ccc(O)cc2)ccc1OCC#N,u,n,u,n,u
CCOc1ccc2nc(N3CCCC(C(=O)NCCCN4CC(C)CC(C)C4)C3)sc2c1 (centres undefined),-53.5,n,u,n,n
SMILES,IL-1B inflam inh,USP2a block,ATXN viability,USP1-UAF1 inh,ATXN2 expr inh
O=C(NCCNC(=O)c1ccc(-c2cccc(Cl)c2)o1)c1cnccn1,n,x,n,n,x
O=C(CCNC(=O)c1ccccc1Cl)NCC1COc2ccccc2O1 (centres undefined),n,n,n,n,n
Cc1ccc(-n2c(N)c(C(=O)Nc3c(C)n(C)n(-c4ccccc4)c3=O)c3nc4ccccc4nc32)cc1,n,n,x,n,29.9µM
CCC(C)[C@H](NC(=O)C1CCC(CNC(=O)[C@@H]2CCCN2C(=O)OC(C)(C)C)CC1)C(=O)O (some centres undefined),n,n,n,n,n
CS(=O)(=O)N(Cc1ccccc1)c1ccc(C(=O)Nc2ccc(Cl)cc2)cc1,x,x,32µM,n,u
O=C(CCl)N1CCN(C(=O)C2COc3ccccc3O2)CC1 (centres undefined),-95,n,u,n,n
COc1ccc2nc(NC(=O)C3CCN(S(=O)(=O)c4cccnc4)CC3)sc2c1,n,n,n,n,n
COc1ccc(NC(=O)CCCS(=O)(=O)c2nc(-c3ccccc3OC)cc(C(F)(F)F)n2)c(OC)c1,x,x,n,n,n
CC1(C)CC[C@]2(C(=O)O)CC[C@]3(C)C(=CC[C@@H]4[C@@]5(C)CC[C@H](O[C@@H]6O[C@H](C(=O)O)[C@@H](O)[C@H](O[C@@H]7OC[C@H](O)[C@H](O)[C@H]7O)[C@H]6O)C(C)(C)[C@@H]5CC[C@]43C)[C@@H]2C1,-110,n,11µM,n,11µM
O=C(C1=C[C@@H](c2ccc(C(F)(F)F)cc2)C[C@@H](OCc2ccc(CO)cc2)O1)N1CCN(Cc2ccccc2)CC1,-60,n,u,u,u
O=C(N/N=C/c1ccccn1)c1cccc([N+](=O)[O-])c1,-96,n,n,n,u
Cc1ccc(-n2nnnc2Sc2nc([N+](=O)[O-])nn2C)c(C)c1,u,x,n,n,n
O=C(O)/C=C/C(=O)Nc1ccccc1C(=O)OCC(=O)c1ccc2c(c1)OCCO2,-75,n,n,n,n
Oc1ccccc1CNc1ccc(OC(F)(F)F)cc1,-89,n,n,n,n
O=C(NCCc1ccc(Cl)cc1)c1ccc(CS(=O)(=O)Cc2ccc(Cl)cc2)o1,x,x,x,n,x
Cc1ccc(C2CCN(C(=O)Nc3ccc(F)cc3)C2)cc1 (centres undefined),-68,n,n,n,n
CNc1nc(Nc2ccc(C(C)=O)cc2)nc(OC(C(F)(F)F)C(F)(F)F)n1,-58,n,n,n,n
Cc1cc(NC(=O)CSc2nc3ccccc3n2CCC#N)no1,-55.6,n,n,n,x
COc1ccc(NC(=O)/C(Cl)=C(/Cl)S(=O)(=O)Cc2ccc(C)cc2)cn1,-118.5,n,8.91µM,u,7.08µM
O=C(N/N=C/c1ccccn1)c1ccc(Br)cc1,-105,n,u,n,u
Cc1ccc2c(c1)CN(CCNC(=O)c1ccc3nc(C)[nH]c3c1)CC(C)O2 (centres undefined),x,x,n,x,x
Cc1ccc(-c2csc(=Nc3cccnc3)n2CCCN2CCCC2=O)cc1C,-51,n,n,n,n
CCOc1ccccc1NC(=O)c1ccc(C(=O)Nc2ccccc2OCC)cc1,x,x,n,n,n
COc1ccc(N2CCN(C(=O)Cn3cnc4sc(C)c(S(=O)(=O)N5CCCCC5)c4c3=O)CC2)cc1,x,x,n,n,n
CC(C)c1c(C(=O)N/N=C2\CCc3ccccc32)nnn1-c1nonc1N,n,n,u,n,n
CCOC(=O)C1=C(c2ccccc2)N=c2s/c(=C\c3cc(OC)c(OC)c(OC)c3)c(=O)n2C1c1cccs1 (centres undefined),n,n,n,22µM,n
COc1ccc2c(c1)OC(C)CN(CCNC(=O)c1ccc(-n3cccn3)cc1)C2 (centres undefined),x,x,n,x,x
COCCCNC(=O)/C(C#N)=C/c1ccc(F)cc1,n,n,n,n,n
O=C(CCl)N(O)c1ccc(C=Cc2ccccc2)cc1,-77,x,6.7µM,n,u
